Bioassay records as filed in PubChem.
VP16 counter: inhibits Gal4-VP16 luciferase reporter, ROR gamma counter-screen. Potency, µM (titrated, usually from 53.6 µM), without a hit: at the top dose activity, negative = inhibition, usual class: inhibitors. AID 2546. Drosophila S2 Gal4-VP16 UAS-luciferase, luminescence, 20 h. hit rate 3.5% among 310,000;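 further: Gal4-VP16 expression switched on by copper sulfate through the metallothionein promoter; on the % scale 0 is the no-effect control and ±100 the full control effect; nearly all actives have a fitted effect of over 50% in size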
ATXN2 expr inh: ATXN2 expression inhibition. HEK-293 ATXN2-luciferase reporter, luminescence, 24 h. Potency, µM (highest dose often 57 µM), for inactives: at the top dose activity change, negative = inhibition, actives largely listed as inhibitors. hit rate 0.72% among 360,000; further: on the % scale 0 is the no-effect control and ±100 the full control effect; nearly all actives have a fitted effect of over 55% in size
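qHTS (up to 57 uM final) was run with 24 h compound exposure of reporter cells at 37 °C. Each well was multiplexed: SteadyGlo luminescence measured ATXN2-luciferase expression after a fluorogenic Gly-Phe-AFC viability readout (25 uM final).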
S2 tox: cell viability loss in ATXN counter-screen; S2 cells (HEK-293 line with an ATXN2-luciferase reporter) viability, CellTiter-Fluor protease fluorescence, 24 h; hit rate 0.49% among 400,000; Potency, µM (top dose mostly 56.7 µM), most hits filed as cytotoxic; further: nearly all actives have a fitted effect of over 40% in size
RORg inh: blocks mouse ROR gamma transcriptional activity; P51450; Drosophila S2 Gal4-RORgamma UAS-luciferase reporter, 20 h; Potency, µM (titrated, usually from 53.6 µM), without a hit: at the top dose activity change, negative = inhibition, usual class: inhibitors; hit rate 5.4% among 310,000; AID 2551; further: on the % scale 0 is the no-effect control and ±100 the full control effect; nearly all actives have a fitted effect of over 60% in size
Target sequence (P51450 whole entry, looked up, the tested form may be a part): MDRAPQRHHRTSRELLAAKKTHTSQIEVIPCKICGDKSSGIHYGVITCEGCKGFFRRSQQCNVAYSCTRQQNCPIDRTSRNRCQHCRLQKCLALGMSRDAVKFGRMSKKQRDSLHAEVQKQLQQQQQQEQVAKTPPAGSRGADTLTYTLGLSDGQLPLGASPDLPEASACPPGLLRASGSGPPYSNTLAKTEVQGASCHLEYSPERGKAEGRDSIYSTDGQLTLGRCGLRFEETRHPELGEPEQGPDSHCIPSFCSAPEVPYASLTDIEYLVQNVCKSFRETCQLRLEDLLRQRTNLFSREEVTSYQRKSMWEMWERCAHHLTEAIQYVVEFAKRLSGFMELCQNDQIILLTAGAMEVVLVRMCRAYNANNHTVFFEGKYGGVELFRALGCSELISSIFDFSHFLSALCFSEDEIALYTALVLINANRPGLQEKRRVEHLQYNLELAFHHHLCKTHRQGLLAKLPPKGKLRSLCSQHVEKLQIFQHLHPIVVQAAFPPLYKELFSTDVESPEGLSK
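Compounds are pin-transferred onto Drosophila Schneider cells expressing a copper-inducible Gal4–ROR gamma transactivation domain fusion. After 1 hr, copper sulfate is added to 700 uM final; luciferase is read 20 hr later.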
TGFb SMAD3 inh: blocks TGF-b signaling; HepG2 CAGA-GFP TGF-b/SMAD3 reporter, GFP fluorescence, 18 h; TGF-beta stimulated, 500 pg/mL final; Potency, µM (series often up to 46.1 µM), for inactives: top-dose activity, negative = inhibition, actives largely listed as inhibitors; hit rate 1.2% among 410,000; further: on the % scale 0 is the no-effect control and ±100 the full control effect; nearly all actives have a fitted effect of over 65% in size
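HEPG2 CAGA-GFP reporter cells (1000/well, DMEM with 1% FBS) received compounds, then recombinant TGF-beta at 500 pg/mL final for 18 hours at 37 degrees C. Per-cell GFP summed per well was normalised to unstimulated and stimulated DMSO controls before curve fitting.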
HepG2 tox: HepG2 cytotoxicity, counter-screen for TGF-b inhibitors. HepG2 CAGA-GFP viability, ATP luminescence, 18 h. Potency, µM (series often up to 46.1 µM), inactives show top-dose activity change, negative = cytotoxicity, usual class: cytotoxic. hit rate 0.76% among 410,000. AID 588856
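HepG2 CAGA-GFP cells (1000/well, DMEM with 1% FBS) received compound, then TGF-beta at 500 pg/mL final, and were incubated 18 hours at 37 degrees C. Viability was read by CellTiter-Glo luminescence. Media-only wells were set as complete cell-killing and DMSO as no toxicity.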
* = called active by the depositor; i = inactive; u = inconclusive; x = not tested or not shown; [ ] = remark or other dose. Hits are enriched below; roughly 6.1% of the tested compounds scored in any of these assays. The call rests on the fitted dose curve; in most records, active means well fitted curve in the direction sought with a large enough effect; inconclusive means small, poorly fitted or top-dose-only effect, or another doubt; inactive means no such curve, though single readings can be large; an effect the other way counts as inactive or inconclusive. Potency means the concentration at half of the fitted maximal effect.

SMILES	VP16 counter	ATXN2 expr inh	S2 tox	RORg inh	TGFb SMAD3 inh	HepG2 tox
Cc1cccc(NC(=O)Oc2ccc(Cl)c3cccnc23)c1	x	x	i	x	u	2.8µM*
O=C(/C=C/c1ccc(Cl)cc1)NC(=S)N1C[C@H]2C[C@H](C1)c1cccc(=O)n1C2	-3%	5%	i	13µM*	-4%	2%
Cc1cc(C)cc(NC(=O)CN2C(=O)CN=C(c3ccccc3)c3cc(Cl)ccc32)c1	x	x	x	x	u	-46%
CCCCCCCCCCCOC(=O)c1ccccc1C(=O)OCCCCCCCCCCC	-1%	x	x	13%	x	x
COC1CC2C=C(C)C=CC=CC(=O)NC(c3ccccc3)CC=CCCC(O)CC(=O)C2=C1O (centres undefined)	x	2.8µM*	14µM*	x	u	-110%
CCC(=NCCC(c1ccccc1)c1ccccc1)c1c(O)n(C)c(=O)n(C)c1=O	2%	-24%	i	15%	-10%	12%
CN(C)c1ccc(/C=C/C=C2/C(=O)NC(=O)N(c3ccccc3)C2=O)cc1	-4%	u	x	u	-13%	4%
CCOc1ccc(NC(=O)Cn2c(=O)oc3cc(S(=O)(=O)N4CCC(C)CC4)ccc32)cc1	x	u	i	x	u	-47%
CC(=O)O[C@H]1C[C@H](O[C@H]2[C@@H](O)CC(O[C@H]3[C@@H](O)C[C@H](O[C@H]4CC[C@@]5(C)[C@H](CC[C@@H]6[C@@H]5CC[C@]5(C)[C@@H](C7=CC(=O)OC7)CC[C@]65O)C4)O[C@@H]3C)O[C@@H]2C)O[C@H](C)[C@H]1O[C@@H]1O[C@H](CO)[C@@H](O)[C@H](O)[C@H]1O (some centres undefined)	5%	x	x	u	x	x
C[C@H]1O[C@@H](O[C@H]2[C@@H](O)C[C@@H](O[C@H]3[C@@H](O)C[C@H](O[C@H]4CC[C@@]5(C)[C@H](CC[C@@H]6[C@@H]5CC[C@]5(C)[C@@H](C7=CC(=O)OC7)CC[C@]65O)C4)O[C@@H]3C)O[C@@H]2C)C[C@H](O)[C@@H]1O	x	x	x	x	0.32µM*	-49%
CCC(CC)(CNC(=O)CCCO)c1cccc(OC)c1	x	9%	i	x	x	x
O=[N+]([O-])/C=C/c1c(OCc2ccccc2)ccc2ccccc12	4.5µM*	x	x	5.6µM*	x	x
CCC1=Nc2cc(C(=O)N3CCC4(CC3)OCCO4)ccc2Sc2ccccc21	-1%	-20%	u	24%	-15%	-17%
O=C(Cn1c(=O)oc2cc(S(=O)(=O)N3CCCCCC3)ccc21)NCc1ccccc1Cl	x	x	x	x	u	-43%
ClC(Cl)c1ccccc1	7%	x	x	15%	x	x
CCn1cc2nc(SCc3cccc(C(F)(F)F)c3)n(Cc3ccc(OC)cc3)c(=O)c2n1	x	-26%	i	x	u	-28%
Cc1cccc(C(C)C)c1NC(=O)Cn1c(=O)oc2cc(S(=O)(=O)N3CCCC3)ccc21	x	x	x	x	x	-13%
O=[N+]([O-])c1ccc(Cl)c([N+](=O)[O-])c1	x	u	18µM*	x	5µM*	7.1µM*
CN(Cc1ccccc1)C(=O)c1ccc(NC(=O)C2CCN(C(=O)OC(C)(C)C)CC2)cc1	x	25µM*	u	x	-9%	2%
COC(=O)C1CN(C#N)N(c2ccc(Cl)cc2)C12c1ccccc1-c1ccccc12 (centres undefined)	0.79µM*	4µM*	4µM*	0.56µM*	5µM*	3.5µM*
CC(=O)OCC1=C[C@H]2[C@@H]3C(C)(C)[C@]3(OC(=O)Cc3ccccc3)C[C@@H](C)[C@]2(O)[C@@H]2C=C(C)C(=O)[C@@]2(O)C1	u	x	x	-25%	x	x
CC1(C)CC/C(=C/c2ccc(Cl)cc2)C1(O)Cn1cncn1 (centres undefined)	x	-9%[116 µM]	i	x	x	x
CCCCC(=O)N/N=C/c1c(O)n(CC)c(=S)[nH]c1=O	u	-10%	i	11µM*	7%	-1%
COc1ccc(NC(=O)C(Cc2ccccc2)NS(=O)(=O)c2ccc3c(c2)oc(=O)n3C)c(OC)c1 (centres undefined)	x	5%	i	x	0%	1%
CC(=O)OC1CC(OC2C(O)CC(OC3C(O)CC(OC4CCC5(C)C(CCC6C5CC(O)C5(C)C(C7=CC(=O)OC7)CCC65O)C4)OC3C)OC2C)OC(C)C1OC1OC(CO)C(O)C(O)C1O (centres undefined)	u	0.32µM*	u	-18%	1.4µM*	-47%
SMILES	VP16 counter	ATXN2 expr inh	S2 tox	RORg inh	TGFb SMAD3 inh	HepG2 tox
Cc1ccc(-c2nc(N(C)C3CCN(C)CC3)c3ccccc3n2)cc1	6%	20µM*	u	-8%	u	13µM*
Cc1sc2c(c1C)C(c1cccs1)=NCC(=O)N2CC(=O)NCc1cccs1	-23%	-1%	i	28%	0%	3%
NCC[C@H](O)C(=O)N[C@@H]1C[C@H](N)[C@@H](O[C@H]2O[C@H](CN)[C@@H](O)[C@H](O)[C@H]2N)[C@H](O[C@@H]2O[C@H](CO)[C@@H](O)[C@H]2O)[C@H]1O	x	x	i	x	x	x
O=C(Nc1nnc(-c2ccco2)o1)c1cccc2ccccc12	-98%	u	i	0.032µM*	-17%	-16%
Cc1cc(C)cc(N2C(=O)NC(=O)/C(=C/c3cccn3-c3ccc(Cl)cc3)C2=O)c1	11µM*	u	x	32µM*	-28%	-16%
CCCCC/C=C\C/C=C\C/C=C\C/C=C\CCCC(=O)OCCN	u	x	x	9%	x	x
